An excerpt weighted towards active compounds, which were near 19% of everything screened.
Chronic BCR inh: chronic active BCR signaling inhibition; ABC-DLBCL IkBa-CBG/CBR reporter, luminescence ratio, 4 h; Potency, µM (highest dose often 46.1 µM), without a hit: at the highest dose activity change, negative = inhibition, actives largely listed as inhibitors; 340,000 compounds, 0.05% hits; AID 493014; active = well fitted inhibition curve with a large enough effect in the signal ratio, with a control signal flat, not every such curve was filed as active; inconclusive = small, poorly fitted or top-dose-only effect, or effect the other way, or a change in a side signal; the % refers to the signal ratio;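 note: potency is the fitted concentration of half-maximal effect; plate controls were basal doxycycline-induced cells for no effect and cells given 10 µM MG132 for full effect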
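Cell line TMD8 (human ABC DLBCL), stably expressing tet-inducible CBG68-IkBa fusion and CBR; IMDM/0.5% FBS; cpd up to 46 uM; dox induction, 4 h, 37C/5% CO2; dual luminescence; green/red ratio; MG132 control.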
DT40 TDP1 no CPT: qHTS for Inhibitors of human tyrosyl-DNA phosphodiesterase 1 (TDP1): qHTS in cells in absence of CPT; AID 686978, 2013; 420,000 compounds, 15% hits; DT40 Tdp1-/- hTDP1 cells, no CPT, ATP luminescence, 48 h; Potency, µM (doses to about 46.2 µM), for inactives: at the highest dose activity change, negative = growth inhibition, actives largely listed as inhibitors; note: potency is the fitted concentration of half-maximal effect; % is set by controls: 0 for no effect and ±100 for the full control effect; nearly all actives have a fitted effect of over 55% in size
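Growth kinetics read by CellTiter-Glo luminescence after ≥48 hr at 37 °C. Cells: DT40 Tdp1-/- stably carrying human TDP1, 400 per well, compound exposure in the absence of CPT (DMSO vehicle).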
DT40 TDP1 CPT: DT40-hTDP1 cell growth loss with CPT | chicken DT40 Tdp1-/-;hTDP1 cells + 20 nM CPT, ATP luminescence, 48 h | 420,000 compounds, 12% hits | AID 686979 | Potency, µM (top dose mostly 46.2 µM), inactives show top-dose activity change, negative = growth inhibition, hits mostly inhibitors; note: potency is the fitted concentration of half-maximal effect; % is set by controls: 0 for no effect and ±100 for the full control effect; nearly all actives have a fitted effect of over 55% in size
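Chicken DT40 Tdp1-/- cells stably complemented with human TDP1 were seeded at 400 cells/well in medium containing 20 nM camptothecin, exposed to pin-transferred compounds, and grown at 37 °C for at least 48 hr. Viability was read as ATP luminescence.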
SW480 rerep: induces DNA re-replication in SW480 colon adenocarcinoma cells | SW480 DNA re-replication, Hoechst DNA content imaging, 48 h | Potency, µM (doses to about 46.1 µM), for inactives: at the highest dose re-replication activation, most hits filed as activators | 340,000 compounds, 1.8% hits | AID 624297; note: potency is the fitted concentration of half-maximal effect; % of control where 0% means no effect; nearly all actives have a fitted effect of over 55% in size
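First, 250 cells per well were seeded. Next, compound or vehicle (23 nL) was pinned in, plates sat 48 hr at 37 C. Finally Hoechst was added for 40 min before fluorescence scanning.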
MCF10A rereplic: induces DNA re-replication in MCF 10a normal breast cells | MCF 10A DNA re-replication, Hoechst nuclear intensity, 48 h | Potency, µM (titrated, usually from 46.1 µM), inactives show top-dose activity, positive = re-replication, hits mostly activators | 350,000 compounds, 2.9% hits; note: potency is the fitted concentration of half-maximal effect; % of control where 0% means no effect; nearly all actives have a fitted effect of over 50% in size
IL-1B inflam inh: blocks inflammasome-driven IL-1 beta release; activity change, % at 57.5 µM; AID 743279; 360,000 compounds, 4.7% hits; THP-1 LPS/ATP IL-1B secretion, AlphaLISA, 16 h; active compounds read low; in the data active = activity change below about -50%; inconclusive = mostly about -30% to -49%; note: % is set by controls: 0 for no effect and ±100 for the full control effect
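THP-1 cells pretreated 1 hr with compounds (up to 57.5 uM final), then stimulated with LPS (250 ng/mL final) plus ATP (1.25 mM final); secreted IL-1B measured by AlphaLISA after 16 hr, decreased signal indicating inhibition.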
* hit, by the source's call; i = inactive; u = inconclusive; x = no result shown; ! = not active in a repeat; [ ] = another dose, or the depositor's remark. Unless noted, calls come from the whole dose curve; as a rule, active = well fitted curve in the direction sought with a large enough effect; inconclusive = small, poorly fitted or top-dose-only effect, or another doubt; inactive = no such curve, though single readings can be large; an effect the other way counts as inactive or inconclusive.

SMILES | Chronic BCR inh | DT40 TDP1 no CPT | DT40 TDP1 CPT | SW480 rerep | MCF10A rereplic | IL-1B inflam inh
O=S1(=O)N[C@@H](Cc2ccccc2)COc2cc(Br)ccc21 | -5% | -16% | 0% | -33% | u | 8
Cc1cccc(CSc2ncc(Cl)c(C(=O)Nc3nnc(C)s3)n2)c1 | x | -14% | -15% | x | x | x
CCOC(=O)c1cc(C)n(CC2CCC(C(=O)Nc3ccc(C(=O)OC)cc3)CC2)c1C (configuration not stated) | x | 18µM* | 23µM* | x | x | x
O=C(C1CC(=O)N(c2ccc(F)cc2)C1)N1CCC(c2nc3ccccc3[nH]2)CC1 (configuration not stated) | 2% | -27% | -13% | -17% | 4% | -4
CCCCn1c(N)c(N(CC(C)C)C(=O)CN2C(=O)NC3(CCC(C(C)(C)CC)CC3)C2=O)c(=O)[nH]c1=O (configuration not stated) | x | -24% | -16% | 11% | 0% | -6
COCCn1cnc2c1c(=O)n(Cc1ccc(C#N)cc1)c(=O)n2Cc1ccccc1 | -2% | -17% | -12% | 16% | 4% | -8
O=C(CCc1ccccc1F)N1CCN(c2ccc(C(F)(F)F)cn2)CC1 | -5% | -11% | u | -2% | -1% | 40
O=C(NCCC(=O)N1CCCC1)c1ccccc1Cl | 0% | 18% | 9% | -5% | 1% | -4
CCOc1ccc(-c2nnn(CC(=O)c3ccc4c(c3)OCCO4)n2)cc1OCC | 4% | 18µM* | u | -1% | 17% | -9
CCCOc1ccc(C2=CSC3=NCCN23)cc1[N+](=O)[O-] | 1% | u | u | 14% | u | -5
Cc1ccccc1Nc1c(-c2ccncc2)nc2ccc(Br)cn12 | -1% | 18µM* | 23µM* | 8% | u | 0
CC(C)CNC(=S)N1CCC(C(=O)c2ccc3c(c2)OCCO3)CC1 | -9% | 23µM* | u | -1% | 5% | -9
CCCOc1ccc2c(c1)C(=NN=C(N)N)c1cc(OCCC)ccc1-2 | u | 23µM* | 26µM* | 18µM* | u | -97*
Cc1cc(NS(=O)(=O)c2ccccc2)c([N+](=O)[O-])cc1C | 1% | -6% | 1% | 0% | 1% | -2
Cc1ccc(S(=O)(=O)NC(=O)Nc2ccc(N(C)C)cc2)cc1 | u | 16µM* | 21µM* | 7.3µM* | 19% | -80*
O=C(C[n+]1cccc2cc(Cl)ccc21)c1ccc(I)cc1 | x | 11µM* | 11µM* | x | x | x
Cc1nonc1CC(=O)N1CCc2c([nH]c3ccccc23)C1c1ccccc1F (configuration not stated) | u | u | u | -93% | 1% | u
CCOc1ccc(C(=O)Nc2ccc(Cc3ccncc3)cc2)cc1Br | u | -24% | -15% | 16µM* | u | -89*
NS(=O)(=O)c1ccc(CCNC(=O)COC(=O)Cc2c(F)cccc2Cl)cc1 | -7% | 5% | 7% | -6% | 3% | i
Cc1ccn(C(=O)c2ccc(NC(=O)CC(C)C)cc2)n1 | -2% | 3% | u | -3% | 2% | 8
CCOC(=O)N1CCN(CC(=O)Nc2nc3ccc(OC)cc3s2)CC1 | -3% | u | u | -4% | 2% | 19
Cc1ccc(/C=N/NC(=O)c2cc(C)oc2C)cc1 | u | 16µM* | 23µM* | 4.6µM* | u | -7
Cc1ccc(OCC(O)CN2CCN(Cc3ccc4c(c3)OCO4)CC2)c(C)c1 (configuration not stated) | -3% | u | u | u | u | -60*!
Nc1nc(NCc2ccccc2)nc(NCc2ccccc2)c1[N+](=O)[O-] | -1% | -15% | -4% | 0% | 8% | -4
COCCCNc1nc(CC(C)C)nc2c1nnn2Cc1ccccc1 | 0% | u | -29% | -15% | -9% | 4
SMILES | Chronic BCR inh | DT40 TDP1 no CPT | DT40 TDP1 CPT | SW480 rerep | MCF10A rereplic | IL-1B inflam inh
CCn1ccnc1CNC(=O)c1ccc2oc(C(C)C)nc2c1 | 3% | 0% | -8% | 3% | 0% | -15
Cc1cccc(NC(=O)c2sc3nc4c(cc3c2N)CN(C(C)C)CC4)c1 | x | u | 21µM* | x | x | x
Cc1cc(C)c(NC(=O)/C=C\C(=O)O)c([N+](=O)[O-])c1 | 5% | u | u | 0.16µM* | 15% | 0
CCOC(=O)c1sc(=NC(=O)CCS(=O)(=O)c2ccccc2)n(C)c1C | -1% | 7% | 22% | -4% | -1% | 30
O=C(CC1SCCNC1=O)Nc1cccc([N+](=O)[O-])c1 (configuration not stated) | -8% | -4% | -8% | -4% | -3% | -1
COc1ccc(C2Nc3ccccc3C(=O)N2c2ccc(Cl)cc2)cc1COc1ccc(NC(C)=O)cc1 (configuration not stated) | x | 14µM* | u | x | x | x
Cc1cc(C)c(CN2CCC(n3nccc3NC(=O)c3ccccc3Cl)CC2)cc1C | -1% | u | 15µM* | u | u | i
COc1ccc(CCn2c(=S)[nH]c(=O)c3nccnc32)cc1OC | x | 3.2µM* | 6.3µM* | x | x | x
CCS(=O)(=O)Nc1cc(-c2nc3cccnc3s2)ccc1C | u | 26µM* | u | 1% | u | 17
C/C(=N/NC(=O)Cc1cccn1C)c1ccccc1 | -2% | -11% | -2% | -5% | 1% | -17
O=C1SCCN1N=Cc1ccc([N+](=O)[O-])o1 | x | 18µM* | 8.2µM* | u | u | 9
CCCCCCn1c(NCC)nc2c1c(=O)n(C)c(=O)n2C | 7% | 2.6µM* | 6.5µM* | -1% | 1% | -7
CCCOc1ccc(NC(=O)CC2C(=O)N(CC)C(=S)N2Cc2cccs2)cc1 (configuration not stated) | 10% | u | u | 17% | 8% | -4
O=C(Cn1cc(SCc2ccc(F)cc2)c2ccccc21)N1CCCCC1 | x | 16µM* | 16µM* | x | x | x
COc1ccc(-c2cc(NCCc3ccncc3)n3ncnc3n2)cc1 | 2% | -20% | -27% | 4%[9.22 µM] | 3% | -66*
COc1ccc2oc(=O)c(-c3csc(Nc4cccc(O)c4)n3)cc2c1 | u | 16µM* | u | u | 23µM* | -79*
Cc1cc(S(=O)(=O)NC2CCN(Cc3ccccc3)CC2)c(C)cc1Cl | -9% | u | u | 17% | u | -96*
Clc1ccc2[nH]cc(-c3nnnn3-c3ccccc3)c2c1 | -20% | u | 21µM* | 17% | 20% | -1
